Reference: article PMC9911399, “Two distinct binding modes provide the RNA-binding protein RbFox with extraordinary sequence specificity”
Substitutions are numbered along the chain they refer to; changes in the protein carry UniProt numbers. In all, about 16,000 sequences were measured (“ka relative to ugcaugu”: median about 0.0091, highest 2% from about 0.032 on). This is one part of a sample in which the highest values are shown more often than they occur.

T1: RBFOX1 RRM (Homo sapiens, UniProt Q9NWB1 109-208)
T1 sequence: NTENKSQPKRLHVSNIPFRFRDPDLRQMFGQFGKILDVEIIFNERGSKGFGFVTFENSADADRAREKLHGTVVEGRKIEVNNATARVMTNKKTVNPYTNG

B1: CAGAAAA (DNA:RNA)
RNA: GGGAGACCGGAAUUCAGAUUGUCCCAGAAAAUUAAAUCCCGUCGUAGCCACCA
DNA 1: CAATCTGAATTCCGGTCTCCC
DNA 2: TGGTGGCTACGACGGGATT
B2: UGGGUAG (DNA:RNA)
RNA: B1 RNA with C25U, A26G, A28G, A29U, A31G
DNA 1: CAATCTGAATTCCGGTCTCCC
DNA 2: TGGTGGCTACGACGGGATT
B3: CCCAAGA (DNA:RNA)
RNA: B1 RNA with A26C, G27C, A30G
DNA 1: CAATCTGAATTCCGGTCTCCC
DNA 2: TGGTGGCTACGACGGGATT
B4: UCGCCGG (DNA:RNA)
RNA: B1 RNA with C25U, A26C, A28C, A29C, A30G, A31G
DNA 1: CAATCTGAATTCCGGTCTCCC
DNA 2: TGGTGGCTACGACGGGATT
B5: CUAGUGU (DNA:RNA)
RNA: B1 RNA with A26U, G27A, A28G, A29U, A30G, A31U
DNA 1: CAATCTGAATTCCGGTCTCCC
DNA 2: TGGTGGCTACGACGGGATT
B6: UGCUCCU (DNA:RNA)
RNA: GGGAGACCGGAAUUCAGAUUGUCCUGCUCCUUUAAAUCCCGUCGUAGCCACCA
DNA 1: CAATCTGAATTCCGGTCTCCC
DNA 2: TGGTGGCTACGACGGGATT
B7: GAUCGAC (DNA:RNA)
RNA: B1 RNA with C25G, G27U, A28C, A29G, A31C
DNA 1: CAATCTGAATTCCGGTCTCCC
DNA 2: TGGTGGCTACGACGGGATT
B8: GAGAGCC (DNA:RNA)
RNA: B1 RNA with C25G, A29G, A30C, A31C
DNA 1: CAATCTGAATTCCGGTCTCCC
DNA 2: TGGTGGCTACGACGGGATT
B9: GCCAUGU (DNA:RNA)
RNA: B6 RNA with U25G, G26C, U28A, C29U, C30G
DNA 1: CAATCTGAATTCCGGTCTCCC
DNA 2: TGGTGGCTACGACGGGATT
B10: GCAUAGU (DNA:RNA)
RNA: B6 RNA with U25G, G26C, C27A, C29A, C30G
DNA 1: CAATCTGAATTCCGGTCTCCC
DNA 2: TGGTGGCTACGACGGGATT
B11: ACGCAUC (DNA:RNA)
RNA: B1 RNA with C25A, A26C, A28C, A30U, A31C
DNA 1: CAATCTGAATTCCGGTCTCCC
DNA 2: TGGTGGCTACGACGGGATT
B12: GCAUGUU (DNA:RNA)
RNA: B6 RNA with U25G, G26C, C27A, C29G, C30U
DNA 1: CAATCTGAATTCCGGTCTCCC
DNA 2: TGGTGGCTACGACGGGATT
B13: ACGCAUA (DNA:RNA)
RNA: B1 RNA with C25A, A26C, A28C, A30U
DNA 1: CAATCTGAATTCCGGTCTCCC
DNA 2: TGGTGGCTACGACGGGATT
B14: CGCAUUG (DNA:RNA)
RNA: B1 RNA with A26G, G27C, A29U, A30U, A31G
DNA 1: CAATCTGAATTCCGGTCTCCC
DNA 2: TGGTGGCTACGACGGGATT
B15: GCAAUGU (DNA:RNA)
RNA: B1 RNA with C25G, A26C, G27A, A29U, A30G, A31U
DNA 1: CAATCTGAATTCCGGTCTCCC
DNA 2: TGGTGGCTACGACGGGATT
B16: GCAUUGU (DNA:RNA)
RNA: B6 RNA with U25G, G26C, C27A, C29U, C30G
DNA 1: CAATCTGAATTCCGGTCTCCC
DNA 2: TGGTGGCTACGACGGGATT
B17: CCGCAUG (DNA:RNA)
RNA: B1 RNA with A26C, A28C, A30U, A31G
DNA 1: CAATCTGAATTCCGGTCTCCC
DNA 2: TGGTGGCTACGACGGGATT

Target: T1, RBFOX1 RRM
Assay: EMSA; HiTS-Eq, 1 nM pool, 10 min; buffer printed only for the single-RNA assays: 10 mM Tris pH 7.5, 150 mM NaCl, 3.4 mM EDTA, 0.001% NP-40, 30 C
Conditions: tags: His6 N-terminal (pET28a); label: 5' 32P
Method in brief: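 Purified RbFox RRM (wild type or mutant) was equilibrated for 10 min in 50 µL with 1 nM of a 5′-radiolabelled pool of RNA with 7 randomized nucleotides, its flanks annealed to DNA oligonucleotides, across increasing protein concentrations. Free RNA was separated by 8% native PAGE, excised, reverse-transcribed, PCR-barcoded and sequenced on an Illumina HiSeq 2500. Relative association constants came from read-count changes of each variant against the control reaction, normalised to the cognate motif.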

In order of rising binding signal:
1. B1  0.000855 KA relative to UGCAUGU
2. B3  0.00241 KA relative to UGCAUGU
3. B13  0.00394 KA relative to UGCAUGU
4. B11  0.00881 KA relative to UGCAUGU
5. B15  0.01 KA relative to UGCAUGU
6. B10  0.0104 KA relative to UGCAUGU
7. B9  0.0117 KA relative to UGCAUGU
8. B16  0.0129 KA relative to UGCAUGU
9. B14  0.0131 KA relative to UGCAUGU
10. B6  0.0145 KA relative to UGCAUGU
11. B8  0.0145 KA relative to UGCAUGU
12. B5  0.0159 KA relative to UGCAUGU
13. B7  0.0165 KA relative to UGCAUGU
14. B4  0.0169 KA relative to UGCAUGU
15. B2  0.0258 KA relative to UGCAUGU
16. B12  0.635 KA relative to UGCAUGU
17. B17  0.806 KA relative to UGCAUGU
